Reference: PubChem BioAssay AID652015 (National Center for Advancing Translational Sciences (NCATS), 2013)
Inconclusive results are not listed. Calls come from the whole dose curve; as a rule, active = well fitted inhibition curve with a large enough effect; inconclusive = small, poorly fitted or top-dose-only effect; inactive = no such curve, though single readings can be large or run the other way.

target: Coelenterazine h 2-monooxygenase (Renilla reniformis) (UniProt P27652); experiment: qHTS Assay for Inhibitors of Sea Pansy Luciferase from the GSK Published Protein Kinase Inhibitor Set; conditions: purified Renilla luciferase, luminescence; series mostly up to 57.5 µM; activity change, negative = inhibition: at the top concentration
Outline: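 Purified R. reniformis luciferase (1 nM final) with 5 uM coelenterazine h in 50 mM Tris acetate pH 7.5, 100 uM NaCl, 0.01% Tween-20, 0.05% BSA. A titration, about 60 uM to 300 pM; luminescence read after about 2 min.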

Sequence of Coelenterazine h 2-monooxygenase (Renilla reniformis) (P27652 whole entry, looked up): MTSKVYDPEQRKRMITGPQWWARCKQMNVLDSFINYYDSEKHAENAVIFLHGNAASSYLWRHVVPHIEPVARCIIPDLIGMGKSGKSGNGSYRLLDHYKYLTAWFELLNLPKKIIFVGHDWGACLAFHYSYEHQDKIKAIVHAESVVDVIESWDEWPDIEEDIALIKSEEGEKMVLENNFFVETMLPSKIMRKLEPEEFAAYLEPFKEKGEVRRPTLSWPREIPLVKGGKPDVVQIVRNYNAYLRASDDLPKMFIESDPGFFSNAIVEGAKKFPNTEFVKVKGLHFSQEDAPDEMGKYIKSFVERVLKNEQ

Activity change, negative = inhibition, inactive:
CN1CCC(C(=O)Nc2n[nH]c3nc(-c4ccc(O)cc4)c(Br)cc23)CC1 10.1%
c1cc(-c2cnn3nc(N4CCOCC4)ccc23)nc(NC2CC2)n1 24.1%
Clc1ccc(-c2nn3ncccc3c2-c2ccnc(Nc3ccccc3)n2)cc1 49.5%
COc1cccc(-n2ncc3c(NN=Cc4cccc(F)c4)ncnc32)c1 32.8%
Fc1ccc(-c2ncn(C3CCNCC3)c2-c2ccnc(Oc3cccc(F)c3)n2)cc1 26.3%
COc1ccc(-c2cc(-c3cn[nH]c3-c3ccccn3)ccn2)cc1 29.3%
COc1ccc(-c2oc3ncnc(N)c3c2-c2ccc(NC(=O)Nc3cc(C(F)(F)F)ccc3F)cc2)cc1 3.79%
Fc1ccc(-c2cc(-c3cn[nH]c3-c3ccccn3)ccn2)cc1 38.8%
COc1cc2ncnc(Nc3ccc4c(cnn4Cc4ccccc4)c3)c2cc1OC 9.63%
COc1cc(C=NNc2ncnc3c2cnn3C(C)C)ccc1O 5.48%
Cc1ccc(-c2cc3c(NC(=O)C4CC4)ncnc3o2)cc1 6.69%
NS(=O)(=O)c1ccc(Nc2cc(-c3cccc(O)c3)[nH]n2)cc1 3.85%
Cc1ccc(NC(=O)c2ccoc2)cc1-c1ccc(C(=O)NCC2CC2)cc1 44.8%
CCOc1nccc2c1nc(-c1nonc1N)n2CC 45.4%
CCS(=O)(=O)c1ccc(OC)c(Nc2ncc(-c3cccc(C(C)=O)c3)o2)c1 5.78%
COc1cc2ncn(-c3cc(OC(C)c4ccccc4Cl)c(C(N)=O)s3)c2cc1OC (stereo not given) 7.79%
O=C(Nc1ccc(Oc2ccc3nc(NC(=O)c4ccco4)[nH]c3c2)cc1)Nc1cc(C(F)(F)F)ccc1F 10.1%
c1cnn2ncc(-c3ccnc(NCCCN4CCOCC4)n3)c2c1 20.5%
Nc1nc(-c2ccccn2)c(-c2ccc3ncccc3n2)s1 20.8%
CCS(=O)(=O)c1ccc(OC)c(Nc2ncc(-c3cccc(F)c3)o2)c1 39.5%
COc1ccccc1C1=C(Nc2ccccc2)C(=O)NC1=O 38.9%
Nc1nccc(C#Cc2cncnc2Nc2ccc(OCc3cccc(F)c3)c(Cl)c2)n1 1.01%
COC(=O)Nc1nc2ccc(Oc3ccc(NC(=O)Nc4cccc(Br)c4)cc3)cc2[nH]1 0.676%
CCn1cc(-c2ccnc3[nH]ccc23)c(-c2cccc(NC(=O)Nc3ccc(OCc4ccccc4)cc3)c2)n1 36.7%
CCOc1ccc2c(-c3ccnc(Nc4cc(OC)cc(C(F)(F)F)c4)n3)cnn2n1 39.9%
N#Cc1ccc(Oc2nccc(-c3c(-c4ccc(F)cc4)ncn3C3CCNCC3)n2)cc1 8.41%
Fc1ccc(-c2ncn(C3CCNCC3)c2-c2ccnc(Oc3ccc4c(c3)OCO4)n2)cc1 13.2%
COc1ccccc1Nc1ncc(-c2ccccc2)o1 4.64%
Nc1nonc1-c1nc2cnccc2n1C1CCCCC1 48.6%
CCn1c(-c2nonc2N)nc2ccc(F)cc21 25.6%
CCCN(CCS(C)(=O)=O)Cc1ccc(-c2ccc3ncnc(Nc4ccc(OCc5cccc(F)c5)c(Cl)c4)c3c2)o1 42%
CS(=O)(=O)Nc1cccc(-c2ccc3c(NC(=O)C4CC4)n[nH]c3c2)c1 17.4%
NS(=O)(=O)c1ccc(Nc2ncc(-c3ccccc3)o2)cc1 12.6%
COc1ccc(-c2nn3ncccc3c2-c2ccnc(Nc3ccc4c(c3)OCCO4)n2)cc1 9.89%
CCS(=O)(=O)c1ccc(OC)c(Nc2ncc(-c3cccc(-c4ccccc4F)c3)o2)c1 11.3%
Fc1cccc(COc2ccc(Nc3ncnc4cc(-c5ccc[nH]5)sc34)cc2Cl)c1 9.53%
COc1cccc(-c2c[nH]c3c(NN=Cc4ccncc4)ncnc23)c1 39.2%
CCc1cccc(CC)c1C=Cc1cncc(C(=O)NC)c1 8.32%
COc1cccc(-n2ncc3c(NN=Cc4ccc(C)cc4)ncnc32)c1 56.8%
Cc1nn(C)c2cc(N(C)c3ccnc(Nc4cccc(S(N)(=O)=O)c4)n3)ccc12 17.1%
